Source: the supplement of paper PMC8540655

Each compound was assayed on Aedes aegypti larvae (assay: larval motility relative to same well at 0 h (fraction); higher = more motile (less active compound), active = 0.4 or less). Conditions: 10 µM; 2 h.
Procedure: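 MMV Pandemic Response Box compounds were tested at 10 µM (1% v/v DMSO) on Aedes aegypti larvae (18-24 h after hatching, about 10 per well, 96-well plates). Motility was quantified with INVAPP (200-frame movies) at 0, 2 and 24 h. Each well's motility was divided by its own 0 h score, and the median of 3 independent screens is reported.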

Q: For `O=C(NCc1cccc2ccccc12)c1cccs1`, which larval motility is on record?
A: 0.689 (inactive)

Q: Which larval motility does the source give for `Cc1nc2ccc(Cl)cc2c(-c2ccccc2)c1CC(=O)O` here?
A: 0.615 (inactive)

Q: How did the larval motility turn out when `CCCCCCC1c2ccc(O)cc2Oc2cc(O)ccc21` was run?
A: 0.468 (inactive)

Q: For `O=C(NCc1ccc(F)cc1)c1c(O)c2ncccc2[nH]c1=O`, which larval motility is on record?
A: 0.718 (inactive)

Q: With `CC[C@@H](CO)NCCN[C@@H](CC)CO` as the compound, how does the larval motility read?
A: 0.527 (inactive)

Q: For `Fc1ccc2c(/C=C/c3nnn[nH]3)c[nH]c2c1`, which larval motility is on record?
A: 1.85 (inactive)

Q: For `N[C@H](CCC(=O)N[C@@H](Cc1c[nH]c2ccccc12)C(=O)O)C(=O)O`, which larval motility is on record?
A: 0.936 (inactive)

Q: How did the larval motility turn out when `Nc1ccc2oc(=O)ccc2c1I` was run?
A: 0.518 (inactive)

Q: `O=C(CC1Sc2ncnn2C1=O)Nc1ccc(Br)cc1` (stereo not given) was tested. Which larval motility did it give?
A: 0.859 (inactive)

Q: For `OC1O[C@H](CSc2ccc(F)cc2)[C@@H](O)[C@H]1O` (stereo not given in full), which larval motility is on record?
A: 1.09 (inactive)

Q: How did the larval motility turn out when `O=C1NC(=S)N/C1=C\c1cc(Br)cc(Br)c1O` was run?
A: 0.761 (inactive)

Q: For `CC(=O)Nc1cc(NS(=O)(=O)c2ccc(Cl)cc2)cc2c(Cl)n[nH]c12`, which larval motility is on record?
A: 0.744 (inactive)

Q: Which larval motility does the source give for `CCCCc1ccc(S(=O)(=O)Nc2cc(C)on2)cc1` here?
A: 0.511 (inactive)

Q: `Cc1oncc1C(=O)Nc1ccc(C(F)(F)F)cc1` was tested. Which larval motility did it give?
A: 0.743 (inactive)

Q: With `C=C[C@]1(C)C[C@@H](OC(=O)CS[C@@H]2C[C@H]3CC[C@@H](C2)N3C)[C@]2(C)[C@H](C)CC[C@]3(CCC(=O)[C@H]32)[C@@H](C)[C@@H]1O` as the compound, how does the larval motility read?
A: 0.606 (inactive)

Q: `C[C@H](NC(=O)C(=O)Nc1ccccc1C(C)(C)C)C(=O)N[C@@H](CC(=O)O)C(=O)COc1c(F)c(F)cc(F)c1F` was tested. Which larval motility did it give?
A: 0.777 (inactive)

Q: With `CC1(C)CC(NC(=O)C(=O)Nc2ccc(Cl)cc2)CC(C)(C)N1` as the compound, how does the larval motility read?
A: 0.977 (inactive)

Q: With `CC(C)(C)NC(=O)[C@@H]1CN(Cc2cnc3occc3c2)CCN1C[C@@H](O)C[C@@H](Cc1ccccc1)C(=O)N[C@H]1c2ccccc2C[C@H]1O` as the compound, how does the larval motility read?
A: 0.857 (inactive)

Q: How did the larval motility turn out when `C/C(=N\NC(=O)C1CC1c1ccccc1)c1ccc(NC(=O)c2ccco2)cc1` (stereo not given) was run?
A: 0.804 (inactive)

Q: With `Nc1nc(-c2ccccc2)nc2c1ncn2[C@@H]1O[C@H](COS(=O)(=O)NC(=O)c2ccccc2O)[C@@H](O)[C@H]1O` as the compound, how does the larval motility read?
A: 0.842 (inactive)

Same assay, conditions: 10 µM; 24 h

Q: How did the larval motility turn out when `O=C(NCc1cccc2ccccc12)c1cccs1` was run?
A: 0.669 (inactive)

Q: For `Cc1nc2ccc(Cl)cc2c(-c2ccccc2)c1CC(=O)O`, which larval motility is on record?
A: 1.02 (inactive)

Q: Which larval motility does the source give for `CCCCCCC1c2ccc(O)cc2Oc2cc(O)ccc21` here?
A: 0.989 (inactive)

Q: How did the larval motility turn out when `O=C(NCc1ccc(F)cc1)c1c(O)c2ncccc2[nH]c1=O` was run?
A: 0.908 (inactive)

Q: Which larval motility does the source give for `CC[C@@H](CO)NCCN[C@@H](CC)CO` here?
A: 0.604 (inactive)

Q: Which larval motility does the source give for `Fc1ccc2c(/C=C/c3nnn[nH]3)c[nH]c2c1` here?
A: 1.39 (inactive)

Q: With `N[C@H](CCC(=O)N[C@@H](Cc1c[nH]c2ccccc12)C(=O)O)C(=O)O` as the compound, how does the larval motility read?
A: 0.838 (inactive)

Q: With `Nc1ccc2oc(=O)ccc2c1I` as the compound, how does the larval motility read?
A: 0.509 (inactive)

Q: `O=C(CC1Sc2ncnn2C1=O)Nc1ccc(Br)cc1` (stereo not given) was tested. Which larval motility did it give?
A: 0.722 (inactive)

Q: For `OC1O[C@H](CSc2ccc(F)cc2)[C@@H](O)[C@H]1O` (stereo not given in full), which larval motility is on record?
A: 1.32 (inactive)

Q: `O=C1NC(=S)N/C1=C\c1cc(Br)cc(Br)c1O` was tested. Which larval motility did it give?
A: 0.843 (inactive)

Q: `CC(=O)Nc1cc(NS(=O)(=O)c2ccc(Cl)cc2)cc2c(Cl)n[nH]c12` was tested. Which larval motility did it give?
A: 0.752 (inactive)

Q: For `CCCCc1ccc(S(=O)(=O)Nc2cc(C)on2)cc1`, which larval motility is on record?
A: 0.633 (inactive)

Q: With `Cc1oncc1C(=O)Nc1ccc(C(F)(F)F)cc1` as the compound, how does the larval motility read?
A: 0.744 (inactive)

Q: Which larval motility does the source give for `C=C[C@]1(C)C[C@@H](OC(=O)CS[C@@H]2C[C@H]3CC[C@@H](C2)N3C)[C@]2(C)[C@H](C)CC[C@]3(CCC(=O)[C@H]32)[C@@H](C)[C@@H]1O` here?
A: 0.545 (inactive)

Q: For `C[C@H](NC(=O)C(=O)Nc1ccccc1C(C)(C)C)C(=O)N[C@@H](CC(=O)O)C(=O)COc1c(F)c(F)cc(F)c1F`, which larval motility is on record?
A: 1.23 (inactive)

Q: How did the larval motility turn out when `CC1(C)CC(NC(=O)C(=O)Nc2ccc(Cl)cc2)CC(C)(C)N1` was run?
A: 0.896 (inactive)

Q: For `CC(C)(C)NC(=O)[C@@H]1CN(Cc2cnc3occc3c2)CCN1C[C@@H](O)C[C@@H](Cc1ccccc1)C(=O)N[C@H]1c2ccccc2C[C@H]1O`, which larval motility is on record?
A: 0.932 (inactive)

Q: `C/C(=N\NC(=O)C1CC1c1ccccc1)c1ccc(NC(=O)c2ccco2)cc1` (stereo not given) was tested. Which larval motility did it give?
A: 0.958 (inactive)

Q: With `Nc1nc(-c2ccccc2)nc2c1ncn2[C@@H]1O[C@H](COS(=O)(=O)NC(=O)c2ccccc2O)[C@@H](O)[C@H]1O` as the compound, how does the larval motility read?
A: 1.04 (inactive)
